Measurements as given in the supplement of paper PMC6992640.
Counter-ions that a name gives are not always drawn. ± gives the standard deviation of the averaged measurements.

Columns and labels:
Test in all cases: cell viability (% of vehicle); higher = less cytotoxic
Details in all cases: 10 µM; 72 h
HCI01 = tested on: HCI01 (cells of a triple-negative basal-like breast cancer xenograft)
HCI03 = tested on: HCI03 (cells of an ER-positive luminal breast cancer xenograft)
HCI09 = tested on: HCI09 (cells of a triple-negative luminal androgen receptor type breast cancer xenograft)
HCI11 = tested on: HCI11 (cells of an ER-positive luminal breast cancer xenograft)
HCI13 = tested on: HCI13 (cells of an ER-positive luminal breast cancer xenograft)
HCI16 = tested on: HCI16 (cells of a triple-negative basal-like breast cancer xenograft)
UCD52 = tested on: UCD52 (cells of a triple-negative basal-like breast cancer xenograft)
WHIM2 = tested on: WHIM2 (cells of a triple-negative basal-like breast cancer xenograft)
WHIM30 = tested on: WHIM30 (cells of a triple-negative basal-like breast cancer xenograft)
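Also: PDX cells carrying CMV promoter-driven luciferase, viability read as total photon flux per second by IVIS imaging following D-luciferin, vehicle control 0.1% DMSO.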

| Compound | cell viability (HCI01) | cell viability (HCI03) | cell viability (HCI09) | cell viability (HCI11) | cell viability (HCI13) | cell viability (HCI16) | cell viability (UCD52) | cell viability (WHIM2) | cell viability (WHIM30) |
| --- | --- | --- | --- | --- | --- | --- | --- | --- | --- |
| CN(C)C(=O)c1cc2cnc(Nc3ccc(N4CCNCC4)cn3)nc2n1C1CCCC1 | 109 ± 4.3 | 135 | 114 ± 30 | 138 | 126 ± 13 | 91.7 | 148 ± 8.1 | 108 ± 13 | 130 ± 9.5 |
| CN1CCN(C2=Nc3ccccc3Oc3ccc(Cl)cc32)CC1.O=C(O)CCC(=O)O [Loxapine Succinate] | 117 ± 40 | 88.4 | 84.5 ± 17 | 84.4 | 64.9 ± 5.7 | 138 | 108 ± 6.8 | 104 ± 24 | 103 ± 6 |
| Nc1ncn(C2CC(O)C(CO)O2)c(=O)n1 (stereo unspecified) | 145 ± 29 | 140 | 96 ± 13 | 108 | 126 ± 12 | 123 | 136 ± 30 | 105 ± 16 | 189 ± 7.4 |
| CC1(O)CC(c2nc(-c3ccc4ccc(-c5ccccc5)nc4c3)c3c(N)nccn23)C1 (stereo unspecified) [Linsitinib] | 112 ± 1.2 | 109 | 73.3 ± 39 | 76.3 | 38.6 ± 4 | 127 | 71.6 ± 2.8 | 102 ± 11 | 126 ± 12 |
| CC(=O)Oc1ccccc1C(=O)O [Aspirin (Acetylsalicylic acid)] | 174 ± 16 | 107 | 98.5 ± 3.8 | 136 | 148 ± 30 | 151 | 142 ± 13 | 101 ± 16 | 160 ± 23 |
| CO/N=C(\C(=O)N[C@@H]1C(=O)N2C(C(=O)[O-])=C(COC(C)=O)CS[C@H]12)c1csc(N)n1.[Na+] [Cefotaxime (sodium salt)] | 94.8 ± 14 | 121 | 105 ± 3.7 | 74.9 | 155 ± 13 | 107 | 116.5 ± 0.35 | 99.12 ± 0.99 | 136.3 ± 0.17 |
| Cc1ncc([N+](=O)[O-])n1CC(C)O (stereo unspecified) [Secnidazole] | 57.6 ± 32 | 133 | 82.6 ± 1.1 | 89.3 | 103 ± 11 | 114 | 79.3 ± 1.8 | 92.4 ± 20 | 149 ± 20 |
| CN1CCN(c2cc3c(cc2F)c(=O)c(C(=O)O)cn3-c2ccc(F)cc2)CC1 [Difloxacin HCl] | 60.2 ± 1 | 84.7 | 53.6 ± 2 | 190 | 115 ± 8.6 | 94.8 | 116 ± 9.9 | 71.6 ± 21 | 130 ± 23 |
| CS(=O)(=O)OCCCCOS(C)(=O)=O [Busulfan] | 99.951 ± 0.028 | 115 | 117 ± 7.2 | 105 | 109 ± 4.9 | 108 | 81.4 ± 3.8 | 97.6 ± 4 | 143 ± 10 |
| O=C1c2ccccc2C(=O)C1c1ccccc1 [Phenindione] | 127 ± 33 | 142 | 104 ± 5.7 | 94.7 | 92.6 ± 26 | 114 | 104 ± 7.3 | 124 ± 13 | 159 ± 35 |
| CO[C@H]1/C=C/O[C@@]2(C)Oc3c(C)c(O)c4c(O)c(c5c(nc6cc(C)ccn65)c4c3C2=O)NC(=O)/C(C)=C\C=C\[C@H](C)[C@H](O)[C@@H](C)[C@H](O)[C@@H](C)[C@H](OC(C)=O)[C@@H]1C [Rifaximin (Xifaxan)] | 121 ± 13 | 115 | 114 ± 43 | 98.8 | 98.8 ± 33 | 97.6 | 91.9 ± 7.9 | 68.6 ± 13 | 128 ± 12 |
| CCC1(O)CC2CN(CCc3c([nH]c4ccccc34)C(C(=O)OC)(c3cc4c(cc3OC)N(C)C3C(O)(C(=O)OC)C(OC(C)=O)C5(CC)C=CCN6CCC43C65)C2)C1.O=S(=O)(O)O (stereo unspecified) [Vinblastine sulfate] | 127 ± 23 | 88.5 | 61 ± 26 | 102 | 40.1 ± 2.1 | 144 | 80.3 ± 1.4 | 76.8 ± 13 | 102 ± 19 |
| O=C(O)c1cc(=O)c2ccccc2o1 [Chromocarb] | 124 ± 23 | 119 | 96.2 ± 1.6 | 78.7 | 71.6 ± 5.2 | 111 | 92.59 ± 0.2 | 103 ± 11 | 85.9 ± 2.8 |
| CC(=O)O[C@H]1C(=O)[C@@]2(C)[C@H]([C@H](OC(=O)c3ccccc3)[C@]3(O)C[C@H](OC(=O)[C@H](O)[C@@H](NC(=O)c4ccccc4)c4ccccc4)C(C)=C1C3(C)C)[C@]1(OC(C)=O)CO[C@@H]1C[C@@H]2O [Paclitaxel (Taxol)] | 124 ± 7.2 | 92.4 | 95 ± 4.1 | 96.5 | 100 ± 8.8 | 156 | 66.2 ± 4.7 | 92.9 ± 12 | 114 ± 7.4 |
| COc1ccnc(C[S+]([O-])c2nc3cc(OC(F)F)ccc3[nH]2)c1OC (stereo unspecified) [Pantoprazole] | 123 ± 15 | 133 | 102 ± 2.6 | 103 | 97.1 ± 2.1 | 108 | 130 ± 5.1 | 100 ± 7.9 | 130 ± 7.3 |
| Cc1ccc(Nc2nccc(N(C)c3ccc4c(C)n(C)nc4c3)n2)cc1S(N)(=O)=O.Cl | 166 ± 30 | 77.2 | 61.1 ± 13 | 85.4 | 110 ± 6.2 | 92 | 90.5 ± 2.9 | 152 ± 5.7 | 144 ± 6 |
| NCC1OC(OC2C(CO)OC(OC3C(O)C(N)CC(N)C3OC3OC(CO)C(O)C(O)C3N)C2O)C(N)C(O)C1O.O=S(=O)(O)O (stereo unspecified) [Paromomycin Sulfate] | 125 ± 32 | 133 | 88.3 ± 10 | 95 | 86.8 ± 14 | 129 | 91.82 ± 0.62 | 131 ± 48 | 111 ± 8 |
| O=C1CCc2cc(OCCCCc3nnnn3C3CCCCC3)ccc2N1 [Cilostazol] | 133 ± 7.6 | 125 | 78.2 ± 12 | 106 | 126 ± 24 | 93.7 | 80.8 ± 7.3 | 191 ± 27 | 125 ± 25 |
| CCCCNc1ccc(C(=O)OCCN(C)C)cc1.Cl [Tetracaine HCl] | 130 ± 19 | 134 | 105 ± 25 | 121 | 122 ± 19 | 99 | 90.7 ± 13 | 92.2 ± 17 | 103.43 ± 0.084 |
